# Test results: PubChem BioAssay AID493185 (National Center for Advancing Translational Sciences (NCATS), 2011)
# The source made the active and inactive calls. Where a call stands in place of a potency, no number is given. The call rests on the fitted dose curve; in most records, active means well fitted activation curve with a large enough effect; inconclusive means small, poorly fitted or top-dose-only effect; inactive means no such curve, though single readings can be large or run the other way.
# Test: Counterscreen for Identifying a Potential Treatment of Ataxia-Telangiectasia: Hit Validation
# Conditions: cell-free AlphaLISA/AlphaScreen artifact counterscreen, PBS only, no cells; series mostly up to 76.9 µM
# Text: NIH Chemical Genomics Center [NCGC]
# NIH Molecular Libraries Probe Centers Network [MLPCN]
# Assay Submitter (PI): Wei Zheng and Yosef Shiloh
# Ataxia-telangiectasia (A-T) is a devastating and progressive disease for which, there is no cure. Although A-T is a multisystem disease, it is stereotyped characterized by its neurological symptoms such as truncal ataxia, due to cerebellar cortical degeneration of the Purkinje and granule cells. Other symptoms of A-T are telangiectasias (dilated blood vessels), primary immunodeficiency, marked sensitivity to ionizing radiation (IR), chromosomal instability and predisposition to cancer.
# The underlying genetic cause of A-T is null mutations in the ATM (A-T mutated) gene. ATM is a nuclear serine/threonine kinase that functions as a master regulator of the cellular responses to double strand breaks (DSBs) in the DNA. Upon activation by DSBs, ATM phosphorylates a plethora of downstream targets, including KAP-1 on […]. KAP-1 phosphorylation occurs shortly in response to DSBs and mediates global chromatin relaxation, which facilitates DSB repair. To screen for small molecules that will compensate for the loss of ATM in cells derived from A-T patients, we monitored KAP-1 phosphorylation as a readout for ATM-like activity using an AlphaLISA assay.
# 3. Library compounds, 23 nl, 76.7 - 0.61uM dilution series final concentration
# 4. Incubation, 60 min, 37C, 5% CO2, 95% humidity
# 6. Incubation, 30 min, 37C, 5% CO2, 95% humidity
# 7. Reagent, 1 ul, Premixed detection reagents and lysis buffer
# 8. Reagent, 1 ul, 0.6% Antifoam A
# 9. Incubation, 6 hr, 25C, 95% humidity
# 10. Readout, EnVision, EnVision plate reader. AlphaScreen 1536-well protocol
# PBS was dispensed into medium-binding white solid-bottom tissue culture treated Kalypsys plates with a Multidrop dispenser. Detection reagent and lysis buffer was 3.75nM Rab-a-pKAP1 antibody bound to 75 ng/ul AlphaScreen SA donor bead, 3.75 nM Biot-M-a-KAP1 antibody bound to AlphaLISA protein A acceptor bead, 0.5x protease inhibitor cocktail and 0.25x PerkinElmer lysis buffer. EnVision protocol for 1536-well AlphaScreen read (30ms excitation, 100ms read), about 10 min/plate. This assay is similar to the primary screen but is without cells. It aims to identify artifacts of the assay platform and unspecific hits.
# Potency means the concentration at half of the fitted maximal effect.
row,Structure (SMILES),Potency
1,COc1ccc(-n2c(C)cc(=O)[nH]c2=O)cc1,inactive
2,COc1cc(CCC(C)NCc2ccccc2)ccc1O (stereo not given),inactive
3,O=C(CCCn1nnnc1CN1CCOCC1)N1CCC(c2ccc(F)cc2)C1 (stereo not given),inactive
4,CNC(=S)N/N=C/c1ccc2c(c1)OCCO2,inactive
5,Clc1cccc(CN2CCC(Cc3ccccc3)CC2)c1,inactive
6,COc1ccc2c(c1)cc(C(=O)N[C@H](C(=O)N1CCC(C(=O)O)CC1)C(C)C)n2C,inactive
7,COc1cccc(CNC(=O)C(CC(C)C)NC(=O)c2ccccc2C)c1 (stereo not given),inactive
8,COC1=C(N)C(=O)c2nc(-c3nc(C(=O)O)c(C)c(-c4ccc(OC)c(OC)c4O)c3N)ccc2C1=O,inactive
9,COc1ccccc1OC(=O)Nc1ccc(Cl)cc1,6.54 µM (active)
10,CNC(=O)/C=C/c1cc(C(=O)c2ccc(Cl)cc2Cl)cn1C,inactive
11,CCOC(=O)N1CCN(c2nc(N(c3ccccc3)c3ccccc3)nc(-n3ccnc3)n2)CC1,inactive
12,OC(COC(c1ccc(F)cc1)c1ccc(F)cc1)CN1CCCC1 (stereo not given),inactive
13,O=C(Nc1cnn(C23CC4CC(CC(C4)C2)C3)c1)c1cnn2cccnc12,inactive
14,Nc1ccc2ncccc2c1,inactive
15,Cc1ccc2c(c1)sc(=NC(=O)C1CC1)n2C,inactive
16,CC(C)CC(=O)Nc1c2c(nn1-c1cccc(Cl)c1)CS(=O)C2 (stereo not given),inactive
17,COc1cccc(C2C(C(N)=O)=C(C)Nc3nc(CCCO)nn32)c1 (stereo not given),inactive
18,O=c1c(-c2ccc(Cl)cc2)c[nH]n1-c1ccccc1,inactive
19,CCOc1cccc(/C=C/c2ccc3cccc(O)c3n2)c1OC,inactive
20,CCC(Oc1ccccc1)C(=O)N(C)CC(=O)N(CC(C)C)c1c(N)n(CC(C)C)c(=O)[nH]c1=O (stereo not given),inactive

row,Structure (SMILES),Potency
1,CCn1nc(C)c(/C=N/NC(=O)Cn2cncn2)c1C,inactive
2,CCS(=O)(=O)c1ccc(C(=O)Nc2ccccc2)c(Cl)c1Cl,inactive
3,NC(=O)C1CCN(Cc2nc3cc(C(F)(F)F)ccc3c(=O)[nH]2)CC1,inactive
4,CC(=O)Nc1ccc(NC2=CC(=O)c3ccccc3C2=O)cc1,inactive
5,COc1ccc(/C=N/Nc2nc(=O)[nH]nc2C)cc1OC,inactive
6,CN(C)Cc1ccc(F)cc1Sc1cc(Cl)ccc1Cl,inactive
7,CC(C)C1CC(CCN)(c2ccccc2)CCO1 (stereo not given),inactive
8,Cc1ccnc(NC(=O)c2ccccc2NC(=O)c2ccccc2)c1,inactive
9,COc1cccc(OCCc2c(C)n[nH]c2C)c1,inactive
10,COc1ccccc1S(=O)(=O)Nc1ccc(-c2nnc3n2CCCCC3)cc1,inactive
11,CCNC(=S)N(Cc1cc2cccc(C)c2[nH]c1=O)C1CCCC1,inactive
12,COc1ccc(-c2cc(C(F)(F)F)c(C#N)c(SCC(=O)O)n2)cc1OC,inactive
13,COc1ccccc1C1CCN(C(=O)c2ccc(Cl)cc2)CC1,inactive
14,O=S(=O)(C/C(=C/CO)S(=O)(=O)c1ccccc1)c1ccccc1,inactive
15,COc1ccc(NS(=O)(=O)c2ccc(N3CC(O)=C(c4ccccc4)C3=N)cc2)cc1,inactive
16,NCC(=O)c1cccc2ccc[n+]([O-])c12,inactive
17,O=C(O)c1ccc(C2Nc3ccccc3C(=O)N2Cc2ccccc2)cc1 (stereo not given),inactive
18,N=c1ccn(Cc2ccc([N+](=O)[O-])cc2)cc1,inactive
19,CCN1CCN(CC(=O)Nc2ccc(C(C)=O)cc2)CC1,inactive
20,O=C(CSc1nnc(CNC(=O)c2ccccc2)o1)NCCc1ccccc1,inactive
